Laboratory results as given in PubChem BioAssay (EPA / NIEHS).
Several values for one entry are separate records, joined by “and”; a condition that tells them apart may be missing. Equal values may be shown once. Inconclusive results are not listed. Where a structure was tested more than once in an assay, its records may differ in their call. Activity calls are given as the source filed them. The calls were made as follows, unless noted: active = hit-call score of the fitted dose curve at least 0.9, where 1 is the maximum; inactive = score below 0.9.

Columns and labels:
[1] = ACEA_ER_80hr: ACEA Biosciences xCELLigence Real-Time Cell Analysis on Estrogen Receptor Agonism for Proliferation (AID 2282667; active = hit-call score of the fitted dose curve at least 0.9, where 1 is the maximum); settings: T47D proliferation, impedance (xCELLigence), 80 h
Summary of the method: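 T-47D cells monitored by electrical impedance (xCELLigence) with compound present throughout; 80 h timepoint, positive-direction fitting versus DMSO. Eight-point 1:4 dilutions from 100 uM final, duplicate plates.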

[2] = target: CCAAT/enhancer-binding protein beta (Homo sapiens) (UniProt P17676); assay: ATG_C_EBP_CIS: Attagene CIS-FACTORIAL HepG2 Assay for human CCAAT/Enhancer Binding Protein (C/EBP) beta (AID 2282927); settings: HepG2 Attagene cis-factorial transcription factor reporter; actives raise or lower the signal
Summary of the method: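 Following a 24 h incubation with test chemical, transfected HepG2 cells yielded RNA whose reporter transcripts were quantified by RT-PCR and fluorescent capillary electrophoresis, with DMSO serving as baseline for bidirectional fitting.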

[3] = ATG_CMV_CIS: Attagene CIS-FACTORIAL HepG2 Assay for human CMV (Internal Marker) (AID 2282928); settings: HepG2 CMV promoter reporter, transcription factor profiling; actives raise or lower the signal;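 also: endpoint acts as a background internal control marker rather than a target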
Summary of the method: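 Bidirectional fits against DMSO are applied to reporter mRNA, read by RT-PCR with capillary electrophoresis, from HepG2 cells exposed 24 h. The endpoint serves as an internal CMV background marker within the cis-factorial reporter panel.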

[4] = ATG_DR4_LXR_CIS: Attagene CIS-FACTORIAL HepG2 Assay for human Liver X Receptor (LXR), DR4 submotif (AID 2282929); settings: HepG2 Attagene DR4 cis-reporter, mRNA transcription; actives raise or lower the signal
Summary of the method: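 HepG2 cells transiently transfected with cis-promoter-driven multiplexed reporter units (DR4 element) were dosed for 24 h. Reporter mRNA was quantified by RT-PCR, fluorescent primer extension, HpaI digestion and capillary electrophoresis; bidirectional fitting versus DMSO baseline.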

[5] = ATG_AP_2_CIS: Attagene CIS-FACTORIAL HepG2 Assay for human Activator Protein 2 (AP-2) (AID 2282932); settings: HepG2 AP-2 cis-reporter, Attagene transcription factor profiling; actives raise or lower the signal
Summary of the method: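 Assay in transfected HepG2 with promoter-regulated reporters, 24 h incubation after dosing. Signal is reporter mRNA fluorescence (RT-PCR, capillary electrophoresis), analysed for both increases and decreases relative to DMSO controls.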

[6] = ATG_BRE_CIS: Attagene CIS-FACTORIAL HepG2 Assay for human Bone Morphogenetic Protein (BMP) Response Element (BRE) (AID 2282933); settings: HepG2 BMP response element reporter, Attagene transcription factor profiling; actives raise or lower the signal
Summary of the method: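 Endogenous transcription factor activity at a BMP response element was monitored in transfected HepG2 cells 24 h after dosing. Fluorescent RT-PCR products were resolved by capillary electrophoresis, and activity was fitted in both directions versus DMSO.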

[7] = target: Retinoic acid receptor alpha (Homo sapiens) (UniProt P10276); assay: ATG_DR5_RAR_CIS: Attagene CIS-FACTORIAL HepG2 Assay for human Retinoic Acid Receptor Alpha (RARE), DR5 submotif (AID 2282934); settings: HepG2 Attagene cis-factorial RARE DR5 reporter, mRNA; actives raise or lower the signal
Summary of the method: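 Endpoint fitted in both directions relative to DMSO as negative control. It reflects DR5 cis-element reporter mRNA induction in transiently transfected HepG2 cells, measured 24 h after dosing through RT-PCR and fluorescent capillary electrophoresis.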

[8] = target: Aryl hydrocarbon receptor (Homo sapiens) (UniProt P35869); assay: ATG_Ahr_CIS: Attagene CIS-FACTORIAL HepG2 Assay for human Aryl Hydrocarbon Receptor (Ahr) (AID 2282930); settings: HepG2 AhR cis-factorial reporter transcription; actives raise or lower the signal
Summary of the method: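 Values derive from bidirectional fitting against DMSO negative control. Underlying signal: cis-element reporter mRNA in transiently transfected HepG2, harvested 24 h post-dose and measured by RT-PCR plus capillary electrophoresis.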

[9] = ATG_AP_1_CIS: Attagene CIS-FACTORIAL HepG2 Assay for human Activator Protein 1 (AP-1) (AID 2282931); settings: HepG2 Attagene cis-factorial AP-1 reporter mRNA; actives raise or lower the signal
Summary of the method: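 HepG2 cells transiently transfected with cis-element-driven multiplex reporter units; 24 h compound exposure. Reporter mRNA quantified by RT-PCR, FAM-labelled fragments resolved by capillary electrophoresis; bidirectional fit versus DMSO baseline.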

Measured: AC50

Retinoic acid receptor alpha (Homo sapiens), sequence (P10276 whole entry, looked up): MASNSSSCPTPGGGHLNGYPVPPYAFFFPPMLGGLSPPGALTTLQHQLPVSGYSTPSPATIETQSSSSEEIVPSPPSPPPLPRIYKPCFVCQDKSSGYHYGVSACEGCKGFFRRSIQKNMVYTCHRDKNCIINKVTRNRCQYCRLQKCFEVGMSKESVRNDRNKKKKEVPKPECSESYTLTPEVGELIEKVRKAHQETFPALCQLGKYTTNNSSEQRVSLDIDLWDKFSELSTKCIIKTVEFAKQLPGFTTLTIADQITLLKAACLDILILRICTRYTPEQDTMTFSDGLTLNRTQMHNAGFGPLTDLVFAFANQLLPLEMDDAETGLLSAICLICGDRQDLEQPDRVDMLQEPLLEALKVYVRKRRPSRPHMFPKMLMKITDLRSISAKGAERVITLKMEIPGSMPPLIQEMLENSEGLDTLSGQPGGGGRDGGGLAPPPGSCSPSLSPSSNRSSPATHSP
Aryl hydrocarbon receptor (Homo sapiens), sequence (P35869 whole entry, looked up): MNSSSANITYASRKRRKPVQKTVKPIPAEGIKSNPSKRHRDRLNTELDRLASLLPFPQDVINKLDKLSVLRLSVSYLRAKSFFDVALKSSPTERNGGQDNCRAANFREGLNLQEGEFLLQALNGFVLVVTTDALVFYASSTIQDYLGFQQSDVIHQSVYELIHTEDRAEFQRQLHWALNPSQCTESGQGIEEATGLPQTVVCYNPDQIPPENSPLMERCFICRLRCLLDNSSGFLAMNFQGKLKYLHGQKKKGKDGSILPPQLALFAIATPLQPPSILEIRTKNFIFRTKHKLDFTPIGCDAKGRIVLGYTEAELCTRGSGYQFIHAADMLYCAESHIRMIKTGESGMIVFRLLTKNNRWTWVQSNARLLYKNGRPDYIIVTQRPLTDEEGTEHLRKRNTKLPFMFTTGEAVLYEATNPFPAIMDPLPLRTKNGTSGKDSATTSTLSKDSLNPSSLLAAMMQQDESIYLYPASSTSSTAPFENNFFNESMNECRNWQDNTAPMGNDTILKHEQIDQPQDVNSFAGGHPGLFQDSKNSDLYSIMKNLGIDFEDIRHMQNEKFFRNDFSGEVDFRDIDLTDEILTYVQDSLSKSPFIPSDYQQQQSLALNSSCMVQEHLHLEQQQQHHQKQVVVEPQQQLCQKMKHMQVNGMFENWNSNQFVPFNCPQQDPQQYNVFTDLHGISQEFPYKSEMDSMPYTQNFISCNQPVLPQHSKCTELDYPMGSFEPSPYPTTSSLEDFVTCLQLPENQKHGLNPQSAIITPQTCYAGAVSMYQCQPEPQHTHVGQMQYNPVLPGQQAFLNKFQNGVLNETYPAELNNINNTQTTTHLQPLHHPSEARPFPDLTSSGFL
CCAAT/enhancer-binding protein beta (Homo sapiens), sequence (P17676 whole entry, looked up): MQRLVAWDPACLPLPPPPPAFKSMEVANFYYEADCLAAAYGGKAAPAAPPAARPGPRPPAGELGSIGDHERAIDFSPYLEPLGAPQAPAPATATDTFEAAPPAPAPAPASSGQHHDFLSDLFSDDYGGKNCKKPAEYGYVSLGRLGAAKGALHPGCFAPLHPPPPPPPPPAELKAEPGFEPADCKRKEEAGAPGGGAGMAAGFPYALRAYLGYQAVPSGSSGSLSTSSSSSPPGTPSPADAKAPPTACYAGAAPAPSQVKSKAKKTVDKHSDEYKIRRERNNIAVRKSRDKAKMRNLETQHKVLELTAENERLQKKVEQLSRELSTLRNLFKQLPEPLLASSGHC

OCC(F)(F)C(F)(F)C(F)(F)C(F)(F)C(F)(F)C(F)F
not listed: [8] | [9]
inactive: all other assays above

O=C(CC(=O)C(F)(F)C(F)(F)F)C(F)(F)F
not listed: [8] | [9]
inactive: all other assays above

Cc1ccc(S(=O)(=O)OCC(F)(F)C(F)(F)C(F)(F)C(F)(F)C(F)(F)C(F)F)cc1
not listed: [2] | [9]
inactive: all other assays above

CCCCC(CC)COP(=O)(O)OCC(CC)CCCC (configuration not stated)
active: [4] 42 µM | [9] 60.6 µM
not listed: [2]
inactive: all other assays above

CCCCCC=O
not listed: [7] | [8]
inactive: all other assays above

O=C(O)C(F)(F)C(F)(F)C(F)(F)C(F)(F)F
inactive: all assays above

O=C(O)C(F)(F)C(F)(F)C(F)F
not listed: [8]
inactive: all other assays above

Nc1cc(Cl)c(N)c(Cl)c1
active: [1] 13.5 µM | [8] 6.21 µM
not listed: [2] | [9]
inactive: all other assays above

O[Si](c1ccccc1)(c1ccccc1)c1ccccc1
active: [4] 9.89 µM | [9] 100 µM | [6] 32.3 µM
inactive: all other assays above

OCC(F)(F)C(F)(F)C(F)(F)C(F)(F)C(F)(F)C(F)(F)F
active: [2] 204 µM
not listed: [9]
inactive: all other assays above

CS(C)(=O)=O
not listed: [9]
inactive: all other assays above

CCC(=O)OCCc1ccccc1
not listed: [8] | [9]
inactive: all other assays above

O=S(=O)(OCCOC(F)(F)F)C(F)(F)F
not listed: [2] | [8]
inactive: all other assays above

COC(=O)C1CCC(C(=O)OC)CC1 (configuration not stated)
inactive: all assays above

CCCCCCCCCCCCCCCC[N+](C)(C)Cc1ccccc1
active: [3] 44.8 µM | [4] 24.9 µM | [5] 51.9 µM
not listed: [2]
inactive: all other assays above

O=S(=O)(OCC(F)F)C(F)(F)F
not listed: [2]
inactive: all other assays above

C=CC/C=C/C/C=C/C/C=C/C
not listed: [8]
inactive: all other assays above

Cc1cccc(N(C)C)c1
inactive: all assays above

O=C(O)C(F)(F)C(F)(F)F
inactive: all assays above

O=C(O)C(F)(F)C(F)(F)C(F)(F)C(F)(F)C(F)(F)C(F)(F)C(F)(F)C(F)(F)Cl
active: [4] 39.1 µM and 34.7 µM | [5] 83.2 µM
inactive: [1] | [3] | [8] | [9] | [5] | [6] | [7]

NC(=O)C(F)(F)C(F)(F)C(F)(F)C(F)(F)F
inactive: all assays above

CCCCOc1ccc(N)cc1
not listed: [8]
inactive: all other assays above

FC(F)(F)C(F)(F)C(F)(F)C(F)(F)C(F)(F)C(F)(F)C(F)(F)C(F)(F)F
not listed: [9]
inactive: all other assays above

CC(=O)Nc1ccc(N=Nc2cc(C)ccc2O)cc1
not listed: [2] | [8] | [9]
inactive: all other assays above

Oc1ccc(Nc2ccccc2)cc1
active: [3] 41.8 µM
not listed: [9]
inactive: all other assays above

CCCCNc1ccccc1
not listed: [8] | [9]
inactive: all other assays above

O=C(O)C(F)(OC(F)(F)C(F)(OC(F)(F)C(F)(OC(F)(F)C(F)(F)C(F)(F)F)C(F)(F)F)C(F)(F)F)C(F)(F)F (configuration not stated)
not listed: [2] | [8]
inactive: all other assays above
